The record followed here is PubChem BioAssay (NCI).

The structures appear in SMILES notation. The panel holds about 83,000 compounds, 20% with a hit somewhere; the sample as a whole holds those more often.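 A percent growth of 40 corresponds to 60% growth inhibition; 0 means no net growth; -100 means all cells died. Active threshold: below 10.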 A number with no mark means an inactive call. Activity calls are given as the source filed them.

What all share (assay): NCI-60 one-dose screen, 48 h (100 = growth as untreated, 0 = no growth, -100 = all killed)
Common to all, as to conditions: 10 µM unless noted

The test system of experiment [1] is NCI-H23 lung.
In experiment [2] the test system is NCI-H226 lung.
Experiment [3] relates to NCI-H322M lung.
The test system of experiment [4] is HOP-62 NSCLC.
The subject of experiment [5] is NCI-H460 lung.
Experiment [6] concerns HOP-92 NSCLC.
The subject of experiment [7] is NCI-H522 lung.
The test system of experiment [8] is A549/ATCC NSCLC.
For experiment [9], the system named is 786-0 renal.
The test system of experiment [10] is COLO 205 colon.
Experiment [11] deals with DU-145 prostate.
For experiment [12], the system named is K-562 leukemia.
Experiment [13] has as its system MALME-3M melanoma.
Experiment [14] concerns MDA-MB-231 breast.
The test system of experiment [15] is RXF 393 renal.
Experiment [16] deals with SF-268 CNS.
In experiment [17] the test system is SF-295 CNS.
The test system of experiment [18] is SF-539 CNS.
In experiment [19] the test system is UACC-257 melanoma.
For experiment [20], the system named is M14 melanoma.

As to `CCCCC#Cc1c(I)n(C2OC(CO[Si](C)(C)C(C)(C)C)C3OC(C)(C)OC32)c(=O)n(C(=O)c2ccccc2)c1=O` (stereo not given), the growth in experiment [1] is 51.9%; in [2], 67.7%; in [3] it was 110%; in experiment [4], 94.8%; in experiment [5], 68.5%; in [6] it was -37.6% (active). Further, the growth was 71% in experiment [7]; 67.7% in experiment [8]; 64.1% in experiment [9]; -46.9% (active) in [10]; 74.7% in experiment [11]; 6.35% (active) in experiment [12]. The growth in experiment [13] is 1.91% (active); in experiment [14] it was 10.1%; in experiment [15], -56.8% (active); in experiment [16], 36.8%; in [17] it was 74%; in experiment [18], 3.54% (active). The growth in [19] was 77.6%; in experiment [20], 78.6%.
Take `COC1C(O)CC(OC2CC(OC3CC(O[C@@H]4C(=O)c5c(cc6cc(OC7CC(OC8CC(O)C(O)C(C)O8)C(O)C(C)O7)c(C)c(O)c6c5O)CC4[C@H](OC)C(=O)O)OC(C)C3O)OC(C)C2O)OC1C` (stereo not given in full): the growth was 6.6% (active) in experiment [1]; -36.1% (active) in [2]; 14.5% in experiment [3]; 1.26% (active) in experiment [4]; 13.5% in [5]; 20.4% in [6]. Moreover, the growth in [7] is -13.7% (active); in [8] it was 8.44% (active); in experiment [9], 34.7%; in experiment [10], 14.7%; in experiment [11], 22.3%; in [12] it was 21.2%. For the same compound, the growth is 13.9% in experiment [13]; 48.4% in experiment [14]; -45.7% (active) in experiment [15]; 28.4% in experiment [16]; 10.9% in experiment [17]; 5.86% (active) in experiment [18]. In addition, the growth in [19] is -8.56% (active); in experiment [20], 35.4%.
For the compound `CCN1C2CCC1/C(=C\c1ccccc1)C(=O)/C2=C/c1ccccc1`, the growth in experiment [1] was 32.5%; in experiment [2] it was 59.9%; in experiment [3], 51.6%; in [4] it was 59.8%; in experiment [5], 51.5%; in experiment [6], 58.5%. Besides, the growth is 41.3% in experiment [7]; 72.9% in experiment [8]; 57.2% in experiment [9]; 43.5% in [10]; 1.64% (active) in experiment [11]; 32.1% in experiment [12]. The growth in experiment [13] was 63.7%; in [14] it was 79.2%; in [15], 48.9%; in experiment [16], 42.8%; in experiment [17], 48.4%; in [18] it was 45.4%. The values for the growth in experiment [19] and in experiment [20] were 52.2% and 48.2%, respectively.
With `COc1cc(/C=C/C(=O)N2CCN(C(=O)c3cc(OC)c(OC)c(OC)c3)CC2)ccc1OCCCOc1cc2c(cc1OC)C(=O)N1CCC[C@H]1C=N2`, the growth in experiment [1] was -13.6% (active); in [2] it was -8.72% (active); in experiment [3] it was -5.89% (active); in experiment [4], 9.35% (active); in experiment [5] it was 6.44% (active); in [6] it was -37.1% (active). The growth in experiment [7] is -54.5% (active); in experiment [8], 12.7%; in experiment [9], 11.7%; in experiment [10], -63.4% (active); in experiment [11], 8.43% (active); in experiment [12] it was 1.04% (active). For the same compound, the growth in [13] was -58.6% (active); in experiment [14] it was 9.01% (active); in experiment [15], -55.4% (active); in experiment [16], 2.8% (active); in [17], -33.4% (active); in [18] it was -32.3% (active). Moreover, the growth in experiment [19] was -11.7% (active); in experiment [20] it was -80.2% (active).
For `Cc1[nH]n(-c2cccc(Cl)c2)c(=O)c1/C=C1\C=c2ccccc2=CC1=O`, the growth in experiment [1] was -1.95% (active); in experiment [2] it was 1.04% (active); in [3] it was 84.1%; in experiment [4] it was -57.9% (active); in [5], 79%; in experiment [6], -2.07% (active). Besides, the growth in experiment [7] is -11.3% (active); in experiment [8], 60.4%; in [9] it was -46.8% (active); in experiment [10] it was -83.5% (active); in experiment [11], 35.4%; in experiment [12] it was 99.1%. Also, the growth is 59% in experiment [13]; 4.08% (active) in experiment [14]; -76.9% (active) in [15]; 47.2% in experiment [16]; 25.6% in experiment [17]; 72.3% in [18]. The growth in experiment [19] was 80%; in experiment [20], 18.2%.
Consider `O=C(O)CC(C(=O)O)/C(=C\c1ccccc1)c1ccccc1` (stereo not given), for which the growth is 105% in experiment [1]; 86.4% in experiment [2]; 116% in experiment [3]; 89.3% in [4]; 106% in experiment [5]; 93.3% in experiment [6]. Also, the growth in experiment [7] is 128%; in experiment [8], 99.5%; in experiment [9], 114%; in [10] it was 99.5%; in [11] it was 139%; in experiment [12] it was 103%. The growth in experiment [13] was 117%; in experiment [14], 121%; in experiment [15], 104%; in experiment [16], 113%; in experiment [17], 115%; in experiment [18] it was 122%. The figures for the growth in experiment [19] and in experiment [20] were 100% and 121%, respectively.
On to `CCCn1c(=S)sc2c(NNC(C)=O)nc(C)nc21`, for which the growth was 99.3% in [1]; 97.1% in experiment [2]; 101% in [3]; 78.3% in experiment [4]; 101% in experiment [5]; 89.4% in experiment [6]. For the same compound, the growth in experiment [7] is 90.9%; in experiment [8] it was 89.1%; in experiment [9], 92.2%; in experiment [10], 126%; in experiment [11] it was 134%; in [12], 68.8%. For the same compound, the growth in experiment [13] was 101%; in experiment [14], 103%; in experiment [15] it was 98.5%; in [16], 111%; in experiment [17], 121%; in experiment [18] it was 90.6%. Further, the growth is 91.7% in experiment [19] and 108% in [20].
With `Cc1ccc(OCCOCCOCCOCCOCCOc2ccc(C)n(O)c2=S)c(=S)n1O`, the growth in [1] was 14.1%; in experiment [2], 6.73% (active); in [3], 21.5%; in [4], 10.5%; in experiment [5], 3.62% (active); in experiment [6], 34.3%. For the same compound, the growth in [7] was 25.8%; in experiment [8], 13.2%; in [9] it was -0.0239% (active); in [10], 10.4%; in experiment [11] it was 17.3%; in experiment [12], 14.5%. Also, the growth in experiment [13] was 16.5%; in experiment [14], 29.8%; in experiment [15] it was 40.6%; in experiment [16], 12.5%; in experiment [17], 16.8%; in [18], 1.52% (active). Moreover, the growth was -3.93% (active) in experiment [19] and -4.25% (active) in experiment [20].
